Results filed as inconclusive are left out. A call without a number means that no potency is given here. Values without a mark were called inactive. Active and inactive are the calls of the source. Calls follow the shape of the dose curve; as a rule, active = well fitted cell-killing curve with a large enough effect; inconclusive = small, poorly fitted or top-dose-only effect, or effect the other way; inactive = no such curve, though single readings can be large or run the other way.
Legend:
[1] = Quantitative High-Throughput drug screen in 47 multiple myeloma cell lines against the NCATS MIPE library collection: OPM1_PLB cell viability assay (AID 1918989); conditions: CellTiter-Glo, 48 h; series mostly up to 45.8 µM; also: nearly all actives have a fitted effect of over 40% in size; also: potency is read from the fitted curve at half-maximal effect
Summary of the method: (§1)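 Inhibition of viability over 48 h was scored by ATP content (CellTiter-Glo) in 500-cell wells. Zero and full viability were defined by media-only and DMSO-only wells.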

[2] = Quantitative High-Throughput drug screen in 47 multiple myeloma cell lines against the NCATS MIPE library collection: SKMM1_PLB cell viability assay (AID 1919863); conditions: SKMM1 myeloma viability, CellTiter-Glo ATP, 48 h; viability: stronger effect = lower value; also: nearly all actives have a fitted effect of over 35% in size; also: potency is read from the fitted curve at half-maximal effect
Summary of the method: as §1

[3] = Quantitative High-Throughput drug screen in 47 multiple myeloma cell lines against the NCATS MIPE library collection: XG6_PLB cell viability assay (AID 1919865); conditions: XG6 myeloma viability, CellTiter-Glo ATP luminescence, 48 h; series mostly up to 45.8 µM; also: nearly all actives have a fitted effect of over 40% in size; also: potency is read from the fitted curve at half-maximal effect
Summary of the method: as §1

[4] = Quantitative High-Throughput drug screen in 47 multiple myeloma cell lines against the NCATS MIPE library collection: XG1_PLB cell viability assay (AID 1919866); conditions: CellTiter-Glo ATP, 48 h; series mostly up to 45.8 µM; also: nearly all actives have a fitted effect of over 35% in size; also: potency is read from the fitted curve at half-maximal effect
Summary of the method: as §1

[5] = Quantitative High-Throughput drug screen in 47 multiple myeloma cell lines against the NCATS MIPE library collection: VP6_DJ cell viability assay (AID 1919867); conditions: ATP luminescence, 48 h; series mostly up to 45.8 µM; also: nearly all actives have a fitted effect of over 40% in size; also: potency is read from the fitted curve at half-maximal effect
Summary of the method: as §1

[6] = Quantitative High-Throughput drug screen in 47 multiple myeloma cell lines against the NCATS MIPE library collection: PE2_PLB cell viability assay (AID 1919869); conditions: PE2_PLB myeloma cells viability, ATP luminescence, 48 h; series mostly up to 45.8 µM; also: nearly all actives have a fitted effect of over 35% in size; also: potency is read from the fitted curve at half-maximal effect
Summary of the method: as §1

[7] = Quantitative High-Throughput drug screen in 47 multiple myeloma cell lines against the NCATS MIPE library collection: PCM6_Riken cell viability assay (AID 1919870); conditions: CellTiter-Glo ATP, 48 h; series mostly up to 45.8 µM; also: nearly all actives have a fitted effect of over 30% in size
Summary of the method: as §1

[8] = Quantitative High-Throughput drug screen in 47 multiple myeloma cell lines against the NCATS MIPE library collection: RPMI8226_ATCC cell viability assay (AID 1919871); conditions: RPMI8226 myeloma viability, CellTiter-Glo ATP luminescence, 48 h; series mostly up to 45.8 µM; also: nearly all actives have a fitted effect of over 30% in size; also: potency is read from the fitted curve at half-maximal effect
Summary of the method: as §1

[9] = Quantitative High-Throughput drug screen in 47 multiple myeloma cell lines against the NCATS MIPE library collection: UTMC2_PLB cell viability assay (AID 1919868); conditions: CellTiter-Glo ATP luminescence, 48 h; series mostly up to 45.8 µM; also: potency is read from the fitted curve at half-maximal effect; nearly all actives have a fitted effect of over 55% in size
Summary of the method: as §1

[10] = Quantitative High-Throughput drug screen in 47 multiple myeloma cell lines against the NCATS MIPE library collection: U266_ATCC cell viability assay (AID 1919864); conditions: U266 myeloma viability, CellTiter-Glo ATP luminescence, 48 h; series mostly up to 45.8 µM; also: nearly all actives have a fitted effect of over 35% in size; also: potency is read from the fitted curve at half-maximal effect
Summary of the method: as §1

Row | Compound | Potency [1] | viability [2] | Potency [3] | Potency [4] | Potency [5] | Potency [6] | Potency [7] | Potency [8] | Potency [2] | Potency [9] | Potency [10]
1 | CC(C)(S)[C@@H](N)C(=O)O | inactive | 133% | inactive | inactive | inactive | inactive | inactive | inactive | – | – | –
2 | CCCOc1ccc2nc(NC(=O)OC)[nH]c2c1 | 0.0187 µM (active) | – | – | inactive | – | 0.0469 µM (active) | – | – | 0.0093 µM (active) | 0.0209 µM (active) | –
3 | CN(C)CCc1c[nH]c2ccc(Cn3cncn3)cc12 | inactive | 127% | – | inactive | 2.09 µM (active) | inactive | inactive | inactive | – | – | inactive
4 | Nc1ccc(S(N)(=O)=O)cc1 | inactive | 120% | inactive | inactive | – | inactive | – | – | – | – | inactive
5 | S=c1nc[nH]c2nc[nH]c12 | 1.66 µM (active) | 104% | 2.35 µM (active) | 1.66 µM (active) | 5.26 µM (active) | 4.18 µM (active) | – | – | – | – | –
6 | O=C(NC(Cc1cc(=O)[nH]c2ccccc12)C(=O)O)c1ccc(Cl)cc1 (stereo not given) | inactive | 118% | – | 23.5 µM (active) | – | inactive | – | – | – | – | –
7 | c1ccc2[nH]c(-c3cscn3)nc2c1 | inactive | 120% | – | inactive | inactive | inactive | inactive | – | – | – | –
8 | O=P(O)(O)C(O)(Cn1ccnc1)P(=O)(O)O | inactive | 138% | inactive | – | 6.45 µM (active) | inactive | – | – | – | – | –
9 | NCCCCNCCCN | 23.5 µM (active) | – | – | 20.9 µM (active) | 26.4 µM (active) | 16.6 µM (active) | – | 23.5 µM (active) | 20.9 µM (active) | – | 7.43 µM (active)
10 | CCOC(=O)c1c(C)n(C)c2ccc(O)cc12 | inactive | 121% | – | 6.62 µM (active) | – | inactive | – | inactive | – | – | –

— PubChem BioAssay (NCATS)
